Results filed as inconclusive are left out. More than one record can exist for a structure, and the calls need not agree. Active and inactive are the calls of the source. How the source made its calls: active means hit-call score of the fitted dose curve at least 0.9, where 1 is the maximum; inconclusive means response in the unintended direction; inactive means score below 0.9.
Assays:
[1] = molecular target: Cellular tumor antigen p53 (Homo sapiens) (UniProt P04637); experiment: TOX21_p53_BLA_p2_ratio: Tox21 HCT-116 p53 Agonism Beta-lactamase Assay, Ratio, Phase 2 (AID 2283592)
Sequence of Cellular tumor antigen p53 (Homo sapiens) (P04637 whole entry, looked up): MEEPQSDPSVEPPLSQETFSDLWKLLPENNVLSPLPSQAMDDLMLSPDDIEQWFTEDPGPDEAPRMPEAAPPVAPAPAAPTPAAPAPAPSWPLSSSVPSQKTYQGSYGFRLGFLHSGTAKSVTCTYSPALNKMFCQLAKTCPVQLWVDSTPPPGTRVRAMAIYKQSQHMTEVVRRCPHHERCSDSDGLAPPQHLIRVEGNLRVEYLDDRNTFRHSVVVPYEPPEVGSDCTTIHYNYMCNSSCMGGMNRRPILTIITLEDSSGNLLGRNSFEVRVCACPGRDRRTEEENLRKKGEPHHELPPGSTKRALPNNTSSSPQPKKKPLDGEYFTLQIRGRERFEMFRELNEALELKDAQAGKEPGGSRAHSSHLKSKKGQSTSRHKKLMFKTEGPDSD
Procedure, shortened: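 HCT116 cells carrying a p53-responsive beta-lactamase reporter were plated, incubated 5 h at 37C, then dosed with compounds in DMSO (217-fold dilution) for 16 h. CCF4-AM substrate was added for 2 h at room temperature; the 460/530 nm emission ratio gave gain-of-signal activity relative to DMSO.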

[2] = TOX21_p53_BLA_p3_viability: Viability Assessment in the Tox21 HCT-116 p53 Agonism Beta-lactamase Assay, Phase 3 (AID 2283593);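 further: cells exposed to compound for 16 h before reading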
Procedure, shortened: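 Cellular ATP was quantified by CellTiter-Glo luminescence, read after 30 min at room temperature. Beforehand, HCT116 cells (4000/well) received compound 5 h post-seeding, 217-fold diluted from DMSO, then incubated 16 h at 37C.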

[3] = molecular target: Cellular tumor antigen p53 (Homo sapiens) (UniProt P04637); experiment: TOX21_p53_BLA_p3_ratio: Tox21 HCT-116 p53 Agonism Beta-lactamase Assay, Ratio, Phase 3 (AID 2283596)
Procedure, shortened: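 HCT116 p53-bla cells (4000/well) given compound in DMSO (217-fold dilution) after 5 h, incubated 16 h at 37C. CCF4-AM substrate 2 h at room temperature; 460/530 nm emission ratio, gain fitted against DMSO.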

[4] = molecular target: Cellular tumor antigen p53 (Homo sapiens) (UniProt P04637); experiment: TOX21_p53_BLA_p5_ratio: Tox21 HCT-116 p53 Agonism Beta-lactamase Assay, Ratio, Phase 5 (AID 2283599)
Procedure, shortened: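 Beta-lactamase reporter ratio (blue 460 nm over green 530 nm, 405 nm excitation) after 2 h CCF4-AM loading, in HCT-116 cells exposed 16 h at 37 C to compounds pinned at 217-fold dilution. Increases relative to DMSO baseline scored.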

[5] = molecular target: Cellular tumor antigen p53 (Homo sapiens) (UniProt P04637); experiment: TOX21_p53_BLA_p4_ratio: Tox21 HCT-116 p53 Agonism Beta-lactamase Assay, Ratio, Phase 4 (AID 2283601)
Procedure, shortened: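 Signal is the blue/green (460nm/530nm) ratio of cleaved versus uncleaved CCF4-AM substrate, read after 2 h substrate loading. Cells were HCT116 carrying the p53-responsive beta-lactamase reporter, dosed 16 h at 37C, 5% CO2; CellTiter-Glo measured in parallel.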

[6] = TOX21_p53_BLA_p5_viability: Viability Assessment in the Tox21 HCT-116 p53 Agonism Beta-lactamase Assay, Phase 5 (AID 2283600)
Procedure, shortened: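 Cells were plated at 4000/well, rested 5 h at 37C, then given compounds in DMSO (217-fold dilution) for 16 h at 37C, 5% CO2. Following the CCF4-AM beta-lactamase read, CellTiter-Glo was added and luminescence was read after 30 min at room temperature.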

[7] = TOX21_p53_BLA_p4_viability: Viability Assessment in the Tox21 HCT-116 p53 Agonism Beta-lactamase Assay, Phase 4 (AID 2283597);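 further: hits lower the luminescence signal meaning cytotoxicity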
Procedure, shortened: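 HCT116 p53-bla cells (4000/well) rested 5 h at 37C, then received compounds in DMSO (217-fold dilution) for 16 h at 37C, 5% CO2. CellTiter-Glo was added after the CCF4-AM read, and luminescence was read after 30 min at room temperature.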

[8] = ACEA_AR_antagonist_AUC_viability: ACEA Biosciences xCELLigence Real-Time Cell Analysis on Androgen Receptor Antagonism for Viability (AID 2283776);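 further: 22Rv1 human prostate cancer cells growing on impedance electrode plates; area under impedance growth curve at 80 h after dosing as viability; hits lower the growth signal relative to DMSO meaning cytotoxicity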
Procedure, shortened: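 Viability endpoint from label-free cell-index monitoring: 22Rv1 cultures treated with an eight-point 1:4 dilution series starting at 100 uM final, AUC at 80 h fitted against DMSO.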

[9] = ACEA_AR_agonist_AUC_viability: ACEA Biosciences xCELLigence Real-Time Cell Analysis on Androgen Receptor Agonism for Viability (AID 2283775)
Procedure, shortened: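 Read-out is area under the impedance curve at 80 h post-dose in 22Rv1 cells, with DMSO as baseline and signal loss taken as reduced viability. Compounds ran in duplicate from 100 uM final.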

[10] = system: chicken Androgen Receptor (AR), gene 422165; experiment: ATG_chAR_XSP1: Attagene TRANS-FACTORIAL Multi-Species (XSP1) HepG2 Assay for chicken Androgen Receptor (AR) (AID 2283768)
Procedure, shortened: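 HepG2 cells transiently transfected with multiplexed GAL4-UAS reporter units expressing chimeric chicken AR-Gal4; 3 nM 6-alpha-fluorotestosterone for partial AR stimulation; 24 h after dosing, reporter mRNA by RT-PCR and capillary electrophoresis, gain-of-signal versus DMSO.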

[11] = system: frog Androgen Receptor (AR), gene 399456; experiment: ATG_frAR_XSP1: Attagene TRANS-FACTORIAL Multi-Species (XSP1) HepG2 Assay for frog Androgen Receptor (AR) (AID 2283770)
[12] = molecular target: zebrafish Estrogen Receptor (ESR1), esr1 (gene 259252) (UniProt P57717); experiment: ATG_zfER1_XSP1: Attagene TRANS-FACTORIAL Multi-Species (XSP1) HepG2 Assay for zebrafish Estrogen Receptor (ESR1) (AID 2283772)
Sequence of zebrafish Estrogen Receptor (ESR1), esr1 (gene 259252) (P57717 whole entry, looked up, the tested form may be a part): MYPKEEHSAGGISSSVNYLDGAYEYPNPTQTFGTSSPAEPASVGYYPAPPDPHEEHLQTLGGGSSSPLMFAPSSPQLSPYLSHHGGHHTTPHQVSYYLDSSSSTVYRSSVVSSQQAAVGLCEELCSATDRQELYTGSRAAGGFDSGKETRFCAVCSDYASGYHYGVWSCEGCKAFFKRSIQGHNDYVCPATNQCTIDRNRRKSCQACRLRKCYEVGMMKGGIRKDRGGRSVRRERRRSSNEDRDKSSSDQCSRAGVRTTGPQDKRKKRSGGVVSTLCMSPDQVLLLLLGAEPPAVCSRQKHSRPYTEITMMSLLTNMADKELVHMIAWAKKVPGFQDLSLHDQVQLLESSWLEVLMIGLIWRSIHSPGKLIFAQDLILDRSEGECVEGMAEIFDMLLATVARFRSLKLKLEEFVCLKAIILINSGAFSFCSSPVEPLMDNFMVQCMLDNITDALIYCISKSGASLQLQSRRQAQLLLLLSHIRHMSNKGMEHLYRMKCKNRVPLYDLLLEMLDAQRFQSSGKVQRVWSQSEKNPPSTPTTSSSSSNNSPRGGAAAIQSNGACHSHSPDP
Procedure, shortened: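 HepG2 cells were transiently transfected with multiplexed GAL4-UAS reporter units driven by chimeric NR-GAL4 proteins, dosed for 24 h with 3 nM 6-alpha-fluorotestosterone present, and reporter mRNA quantified by RT-PCR and capillary electrophoresis versus DMSO.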

[13] = system: zebrafish Estrogen Receptor (ESR2B), gene 317733; experiment: ATG_zfER2b_XSP1: Attagene TRANS-FACTORIAL Multi-Species (XSP1) HepG2 Assay for zebrafish Estrogen Receptor (ESR2B) (AID 2283773)
Procedure, shortened: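 Gain-of-signal endpoint relative to DMSO: reporter transcript levels quantified by RT-PCR and capillary electrophoresis after 24 h compound exposure of HepG2 cells expressing a zebrafish ER2b-Gal4 chimera.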

[14] = system: frog Estrogen Receptor (ESR2), gene 100174814; experiment: ATG_frER2_XSP1: Attagene TRANS-FACTORIAL Multi-Species (XSP1) HepG2 Assay for frog Estrogen Receptor (ESR2) (AID 2283774)
Procedure, shortened: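 Transactivation of an exogenous receptor-Gal4 fusion is tracked in transfected HepG2 cells via induced reporter transcript levels. After 24 h treatment, RT-PCR with capillary electrophoresis quantifies signal gain over DMSO.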

Measured: AC50

CC/C=C\CCOC(=O)CCCCC
inactive: [1] | [2] | [3] | [4] | [5]

CC(C)c1ccc(C#N)cc1
inactive: [1] | [2] | [6] | [5]

O=S(=O)(O)CC(O)CCl (centres undefined)
inactive: [1] | [2] | [3] | [4] | [5]

CC(=O)C=CC1C(C)=CCC(C)C1(C)C (centres undefined)
inactive: [1] | [2] | [4] | [5]

Cc1cccc(OCCOc2cccc(C)c2)c1
inactive: [1] | [2] | [3] | [4] | [5]

C=CC(C)(C)C
inactive: [1] | [2] | [3] | [4] | [6] | [5]

C=CCOCC(O)CCl (centres undefined)
inactive: [1] | [2] | [4] | [5]

c1ccc(CNCc2ccccc2)cc1
inactive: [1] | [3] | [7]

O=C(/C=C/C=C/c1ccc2c(c1)OCO2)N1CCCCC1
inactive: [1] | [2] | [7] | [4] | [5]

C=C(C)c1cccc(C(C)(C)N=C=O)c1
inactive: [1] | [2] | [4] | [6] | [5]

CC(C)=CCC/C(C)=C\C#N
inactive: [1] | [2] | [3] | [4] | [6] | [5]

Cc1c(C)c([N+](=O)[O-])c(C(C)(C)C)c([N+](=O)[O-])c1C
inactive: [1] | [2] | [7] | [4]

CCCCCCCCCCOS(=O)(=O)O
inactive: [1] | [2] | [7] | [4] | [8]

NC(=O)NNC(N)=O
inactive: [1] | [3] | [7] | [4]

c1c[nH]cn1
inactive: [1] | [2] | [3] | [4] | [5] | [9] | [8]

CCOc1ccc(N)c([N+](=O)[O-])c1
inactive: [1] | [2] | [4] | [6]

COC(=O)c1ccc2cc(C(=O)OC)ccc2c1
inactive: [1] | [2] | [7] | [4] | [6] | [5]

O=C(c1ccc(O)cc1)c1ccc(O)cc1O
inactive: [1] | [3] | [4] | [5]
active: [3] 68.5 µM | [4] 86.2 µM | [5] 72.9 µM | [10] 1.56 µM | [11] 2.78 µM | [12] 1.76 µM | [13] 1.23 µM | [14] 0.729 µM

Source: PubChem BioAssay (EPA / NIEHS)
